{"source": "ChEMBL document CHEMBL3988442", "about": "“University of Dundee, Small-Polar-MMV Screening Library” (2021)", "tested_on": "Leishmania donovani", "experiment": "Leishmania intramacrophage assay", "format": "functional, organism-based", "set-up": "scale not given: in the data most compounds retested in dose-response had high values", "note": "Out of some 69,000 compounds screened, about 1,000 (1.4%) showed an effect of 50% or more. For the sample, strong results were picked, then their nearest neighbours and some compounds at random.", "data": [{"smiles": "Cc1ccc(C(=O)N2CCC3(CC2)COC(COc2ccccn2)C3)o1.O=C(O)C(F)(F)F", "note": "(stereo not given)", "values": [{"measurement": "Percent Effect", "setting": "30 µM, 30.03 µM", "value": -68.01, "unit": "%"}]}, {"smiles": "Cc1ccc(C(=O)N2CCC3(CC2)COC(COc2cccnc2)C3)o1.O=C(O)C(F)(F)F", "note": "(stereo not given)", "values": [{"measurement": "Percent Effect", "setting": "30.3 µM, […]", "value": 59.81, "unit": "%"}]}, {"smiles": "CCS(=O)(=O)N1CCC2(CC1)COC(COc1cccnc1)C2.O=C(O)C(F)(F)F", "note": "(stereo not given)", "values": [{"measurement": "Percent Effect", "setting": "30.3 µM, […]", "value": 15.1, "unit": "%"}]}, {"smiles": "Cc1ccc(N2CCCC(NCC(=O)NC3CCOCC3)C2)nn1", "note": "(stereo not given)", "values": [{"measurement": "Percent Effect", "setting": "30 µM, 30.03 µM", "value": 24.15, "unit": "%"}]}, {"smiles": "CCc1nc(C2CCCN(c3nccc(N4CCCC4)n3)C2)no1", "note": "(stereo not given)", "values": [{"measurement": "Percent Effect", "setting": "30.3 µM, […]", "value": 4.333, "unit": "%"}]}, {"smiles": "CC(C)CCN1CC[C@H](c2nnc(Cc3c[nH]c4ccccc34)o2)C1", "values": [{"measurement": "Percent Effect", "setting": "30.3 µM, […]", "value": 31.19, "unit": "%"}]}, {"smiles": "CCOc1ccc(CN2CCC(c3nc(C)cc(C)n3)C2)cc1CO", "note": "(stereo not given)", "values": [{"measurement": "Percent Effect", "setting": "30.3 µM, […]", "value": 20.63, "unit": "%"}]}, {"smiles": "Cc1nc(-c2cc(F)c3c(c2)CC(CN)O3)c[nH]1", "note": "(stereo not given)", "values": [{"measurement": "Percent Effect", "setting": "30.3 µM, […]", "value": 25.07, "unit": "%"}]}, {"smiles": "COc1cc(-c2cccc3c2OC(CN)C3)ccc1O", "note": "(stereo not given)", "values": [{"measurement": "Percent Effect", "setting": "30.3 µM, […]", "value": 33.17, "unit": "%"}]}, {"smiles": "COc1c(F)cc(-c2cccc3c2OC(CN)C3)cc1F", "note": "(stereo not given)", "values": [{"measurement": "Percent Effect", "setting": "30.3 µM, […]", "value": 78.5, "unit": "%"}]}, {"smiles": "NCC1Cc2cccc(-c3nccc(N4CCC(O)CC4)n3)c2O1", "note": "(stereo not given)", "values": [{"measurement": "Percent Effect", "setting": "30.3 µM, […]", "value": 19.12, "unit": "%"}]}, {"smiles": "COc1ccc(-c2cccc3c2OC(CN)C3)cc1F", "note": "(stereo not given)", "values": [{"measurement": "Percent Effect", "setting": "30.3 µM, […]", "value": 82.3, "unit": "%"}]}, {"smiles": "COc1cc(-c2ccc(F)c3c2OC(CN)C3)cc(OC)c1OC", "note": "(stereo not given)", "values": [{"measurement": "Percent Effect", "setting": "30.3 µM, […]", "value": 19.84, "unit": "%"}]}, {"smiles": "COc1cccnc1-c1ccc(F)c2c1OC(CN)C2", "note": "(stereo not given)", "values": [{"measurement": "Percent Effect", "setting": "30.3 µM, […]", "value": -22.62, "unit": "%"}]}, {"smiles": "Cc1nc(-c2cc(Cl)cc3c2OC(CN)C3)c[nH]1", "note": "(stereo not given)", "values": [{"measurement": "Percent Effect", "setting": "30.3 µM, […]", "value": 27.22, "unit": "%"}]}, {"smiles": "COc1cc(C)c(-c2ccc(F)c3c2OC(CN)C3)cc1C", "note": "(stereo not given)", "values": [{"measurement": "Percent Effect", "setting": "30.3 µM, […]", "value": 82.34, "unit": "%"}]}, {"smiles": "COc1cc(-c2cccc3c2OC(CN)C3)cc(OC)c1OC", "note": "(stereo not given)", "values": [{"measurement": "Percent Effect", "setting": "30.3 µM, […]", "value": 39.45, "unit": "%"}]}, {"smiles": "COc1cc(OC)cc(-c2cccc3c2OC(CN)C3)c1", "note": "(stereo not given)", "values": [{"measurement": "Percent Effect", "setting": "30.3 µM, […]", "value": 81.48, "unit": "%"}]}, {"smiles": "NCC1Cc2cccc(-c3ccc(O)c(F)c3)c2O1", "note": "(stereo not given)", "values": [{"measurement": "Percent Effect", "setting": "30.3 µM, […]", "value": 31.37, "unit": "%"}]}, {"smiles": "Cn1cnnc1C1CCCN(C(=O)c2cc(Cl)c(Cl)n2C)C1", "note": "(stereo not given)", "values": [{"measurement": "Percent Effect", "setting": "30 µM", "value": 16.78, "unit": "%"}]}, {"smiles": "Cc1ccc(N2CCCC(NCc3ccc4c(c3)OCCO4)C2)nn1", "note": "(stereo not given)", "values": [{"measurement": "Percent Effect", "setting": "30.3 µM, […]", "value": -12.27, "unit": "%"}]}, {"smiles": "CCCNC(=O)CCC(=O)N1CCC(c2n[nH]c(C3CC3)n2)CC1", "values": [{"measurement": "Percent Effect", "setting": "30.3 µM, […]", "value": -11.33, "unit": "%"}]}, {"smiles": "O=C1CCN(C(=O)NCc2ccccc2Oc2ccccc2)CCN1", "values": [{"measurement": "Percent Effect", "setting": "30.3 µM, […]", "value": -11.56, "unit": "%"}]}, {"smiles": "COc1ccc(CN2CCn3cc(CNC(=O)CC4CC4)nc3C2)cc1.O=C(O)C(F)(F)F", "values": [{"measurement": "Percent Effect", "setting": "30.3 µM, […]", "value": -3.07, "unit": "%"}]}, {"smiles": "CN1Cc2ccccc2CC1C(=O)N1CCN(CCS(C)(=O)=O)CC1", "note": "(stereo not given)", "values": [{"measurement": "Percent Effect", "setting": "30.3 µM, […]", "value": -7.608, "unit": "%"}]}, {"smiles": "COc1ccc(-c2nnsc2C(=O)N2CCC(C(N)=O)CC2)cc1", "values": [{"measurement": "Percent Effect", "setting": "30.3 µM, […]", "value": -2.161, "unit": "%"}]}, {"smiles": "O=c1[nH]cc(N2CCOCC2)c(=O)[nH]1", "values": [{"measurement": "Percent Effect", "setting": "30.3 µM, […]", "value": -12.54, "unit": "%"}]}, {"smiles": "O=C(O)C(F)(F)F.O=C(O)C(F)(F)F.O=c1ccc2c(n1Cc1ccncc1)CCN(Cc1ccoc1)CC2", "values": [{"measurement": "Percent Effect", "setting": "30.3 µM, […]", "value": 7.941, "unit": "%"}]}, {"smiles": "O=C(O)C(F)(F)F.O=C(O)C(F)(F)F.O=c1ccc2c(n1CCN1CCCC1)CCN(Cc1ccoc1)CC2", "values": [{"measurement": "Percent Effect", "setting": "30 µM, 30.03 µM", "value": 45, "unit": "%"}]}, {"smiles": "O=C(O)C(F)(F)F.O=C(O)C(F)(F)F.O=c1ccc2c(n1Cc1cccnc1)CCN(Cc1ccoc1)CC2", "values": [{"measurement": "Percent Effect", "setting": "30.3 µM, […]", "value": 52.28, "unit": "%"}]}, {"smiles": "CCN(CC)C(CNC(=O)c1ccnc(N(C)C)c1)c1ccsc1", "note": "(stereo not given)", "values": [{"measurement": "Percent Effect", "setting": "30.3 µM, […]", "value": 1.995, "unit": "%"}]}, {"smiles": "Cc1ccc(NC2CCN(C(=O)CCc3c(C)noc3C)CC2)nn1", "values": [{"measurement": "Percent Effect", "setting": "30 µM", "value": 23.52, "unit": "%"}]}, {"smiles": "Oc1ccc(-c2c(-c3ccccc3)ncn2C[C@H]2CCCN2)cc1", "values": [{"measurement": "Percent Effect", "setting": "30.3 µM, […]", "value": 51.83, "unit": "%"}]}, {"smiles": "O=C(O)c1ccccc1-c1c(-c2ccccc2)ncn1C[C@H]1CCCN1", "values": [{"measurement": "Percent Effect", "setting": "30.3 µM, […]", "value": 31.03, "unit": "%"}]}, {"smiles": "O=C(O)c1ccccc1-c1c(-c2ccccc2)ncn1CC1CCCO1", "note": "(stereo not given)", "values": [{"measurement": "Percent Effect", "setting": "30.3 µM, […]", "value": -1.472, "unit": "%"}]}, {"smiles": "CCc1ccc(C(COC)NC(=O)c2ccc(C(N)=O)cc2)o1", "note": "(stereo not given)", "values": [{"measurement": "Percent Effect", "setting": "30.3 µM, […]", "value": 64.18, "unit": "%"}]}, {"smiles": "CCc1ccc(C(COC)NC(=O)c2ccc(O)nc2)o1", "note": "(stereo not given)", "values": [{"measurement": "Percent Effect", "setting": "30.3 µM, […]", "value": -7.414, "unit": "%"}]}, {"smiles": "CCc1ccc(C(COC)NC(=O)c2ccc(NC(C)=O)cc2)o1", "note": "(stereo not given)", "values": [{"measurement": "Percent Effect", "setting": "30.3 µM, […]", "value": -4.032, "unit": "%"}]}, {"smiles": "NC(=O)CS(=O)(=O)Cc1csc(-c2ccccc2)n1", "values": [{"measurement": "Percent Effect", "setting": "30.3 µM, […]", "value": 15.77, "unit": "%"}]}, {"smiles": "Cc1nnsc1C(=O)NCCNS(=O)(=O)c1cccs1", "values": [{"measurement": "Percent Effect", "setting": "30.3 µM, […]", "value": -23.26, "unit": "%"}]}, {"smiles": "Cc1nc(C)n(C2CCCN(C(=O)c3sccc3C)C2)n1", "note": "(stereo not given)", "values": [{"measurement": "Percent Effect", "setting": "30 µM", "value": 16.01, "unit": "%"}]}, {"smiles": "CC(=O)NCCNC(=O)NCC1Cc2ccccc2O1", "note": "(stereo not given)", "values": [{"measurement": "Percent Effect", "setting": "30.3 µM, […]", "value": 52.86, "unit": "%"}]}, {"smiles": "Cc1cc(C)c(CNC(=O)NCC2Cc3ccccc3O2)c(=O)[nH]1", "note": "(stereo not given)", "values": [{"measurement": "Percent Effect", "setting": "30.3 µM, […]", "value": 1.622, "unit": "%"}]}, {"smiles": "CC(C)c1noc(CCNC(=O)NCC2Cc3ccccc3O2)n1", "note": "(stereo not given)", "values": [{"measurement": "Percent Effect", "setting": "30.3 µM, […]", "value": -9.19, "unit": "%"}]}, {"smiles": "NS(=O)(=O)CCNC(=O)c1cc(Br)c2c(c1)OCCO2", "values": [{"measurement": "Percent Effect", "setting": "30.3 µM, […]", "value": -2.46, "unit": "%"}]}, {"smiles": "CC(C)CC(=O)N1C[C@@H]2CCN(c3ncccn3)C[C@@H]2C1.O=C(O)C(F)(F)F", "values": [{"measurement": "Percent Effect", "setting": "30 µM, 30.03 µM", "value": 12.14, "unit": "%"}]}, {"smiles": "CC(C)(C)c1n[nH]cc1CNC1CCC(C(F)(F)F)CC1.Cl", "note": "(stereo not given)", "values": [{"measurement": "Percent Effect", "setting": "30.3 µM, […]", "value": -4.401, "unit": "%"}]}, {"smiles": "COCCNC(=O)[C@@H]1CN(c2cc(OC)ncn2)C[C@H]2OCC[C@H]21", "values": [{"measurement": "Percent Effect", "setting": "30.3 µM, […]", "value": 7.324, "unit": "%"}]}, {"smiles": "COCCNC(=O)[C@H]1CN(c2ncccn2)C[C@H]2OCC[C@@H]12", "values": [{"measurement": "Percent Effect", "setting": "30.3 µM, […]", "value": 52.44, "unit": "%"}]}, {"smiles": "COCCNC(=O)[C@@H]1CN(c2ncccn2)C[C@H]2OCC[C@H]21", "values": [{"measurement": "Percent Effect", "setting": "30.3 µM, […]", "value": 9.036, "unit": "%"}]}]}
